High-throughput results: PubChem, National Center for Advancing Translational Sciences (NCATS)
BAZ2B inh: BAZ2B (human) inhibition; AID 504333; Potency, µM (top dose mostly 114 µM), for inactives: at the top dose activity change, negative = inhibition, actives largely listed as inhibitors; 360,000 tested, 4.4% active; Q9UIF8; AlphaScreen BAZ2B-H3K14Ac peptide displacement; further: on the % scale 0 is the no-effect control and ±100 the full control effect; nearly all actives have a fitted effect of over 60% in size
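Multi-concentration screen (max 110 uM) measuring displacement of acetylated histone H3 peptide from BAZ2B by AlphaScreen, using 50 nM protein, 50 nM peptide and 10 ug/mL streptavidin donor plus Ni-chelate acceptor beads.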
G9a inh: inhibitors of human histone lysine methyltransferase G9a; Potency, µM (series often up to 102 µM), without a hit: at the highest dose activity, negative = inhibition, hits mostly inhibitors; Q96KQ7; G9a H3K9 monomethylation, AlphaScreen, 2 h; 350,000 tested, 8.8% active; AID 504332; further: on the % scale 0 is the no-effect control and ±100 the full control effect; nearly all actives have a fitted effect of over 75% in size
Target sequence (Q96KQ7 913-1193 limits assumed): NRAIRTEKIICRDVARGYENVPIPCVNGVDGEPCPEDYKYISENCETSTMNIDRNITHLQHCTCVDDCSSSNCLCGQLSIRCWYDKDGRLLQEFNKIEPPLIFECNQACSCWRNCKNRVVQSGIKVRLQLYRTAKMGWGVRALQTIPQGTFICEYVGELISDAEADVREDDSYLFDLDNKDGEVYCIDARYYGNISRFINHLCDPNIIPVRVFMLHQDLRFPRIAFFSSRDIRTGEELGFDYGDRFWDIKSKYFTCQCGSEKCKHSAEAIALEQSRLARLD
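Compounds were preincubated with 20 nM G9a for 15 min, after which biotinylated H3K9 peptide (500 nM) and SAM (20 uM) started a 2 h room-temperature reaction. Monomethylated product was quantified by antibody-based AlphaScreen chemiluminescence.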
HP1b chromo inh: blocks HP1-beta chromodomain binding to methylated histone tails; P83916; AlphaScreen HP1-beta / biotin-H3K9me3 peptide binding; Potency, µM (titrated, usually from 114 µM), for inactives: top-dose activity change, negative = inhibition, actives largely listed as inhibitors; 390,000 tested, 0.56% active; further: nearly all actives have a fitted effect of over 70% in size
Target sequence (P83916 whole entry, looked up): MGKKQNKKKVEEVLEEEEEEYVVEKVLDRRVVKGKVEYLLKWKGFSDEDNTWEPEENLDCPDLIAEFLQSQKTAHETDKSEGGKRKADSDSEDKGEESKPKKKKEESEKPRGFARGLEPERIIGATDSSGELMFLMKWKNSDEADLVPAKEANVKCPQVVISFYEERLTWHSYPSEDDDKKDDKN
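HP1-beta protein (50 nM final) preincubated 30 min at room temperature with biotinylated H3(1-18)K9me3 peptide (50 nM) in PBS pH 7.4, 0.01% Tween-20, then compound added for 30 min. AlphaScreen streptavidin donor/nickel chelate acceptor beads (10 ug/mL final), 30 min dark, luminescence read.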
GLS inhibitor: inhibitors of human glutaminase (GLS). O94925. 410,000 tested, 0.21% active. GLS enzymatic activity, qHTS titration. Potency, µM (highest dose often 45.5 µM), for inactives: top-dose activity change, negative = inhibition, usual class: inhibitors; further: on the % scale 0 is the no-effect control and ±100 the full control effect
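Enzyme dispensed in phosphate buffer (45 mM, pH 8.2, 0.02% Tween-20), compounds pinned in, then 1 mM L-glutamine solution and the glutamate oxidase–HRP–Amplex Red mix added; fluorescence read immediately and again after 30 min at room temperature.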
JMJD2A Tudor inh: inhibitors of human JMJD2A Tudor domain; 390,000 tested, 4.4% active; AlphaScreen JMJD2A-Tudor / H3K4me3 peptide binding; Potency, µM (highest dose often 114 µM), for the others: top-dose activity change, negative = inhibition, actives largely listed as inhibitors; further: on the % scale 0 is the no-effect control and ±100 the full control effect; nearly all actives have a fitted effect of over 50% in size
* = called active by the depositor; ? = inconclusive; . = no result shown; [ ] = another dose, or the depositor's remark. Shown are actives, neighbours in structure and some others; about 10% of the full set was active somewhere. The call rests on the fitted dose curve; in most records, active means well fitted curve in the direction sought with a large enough effect; inconclusive means small, poorly fitted or top-dose-only effect, or another doubt; inactive means no such curve, though single readings can be large; an effect the other way counts as inactive or inconclusive. Potency means the concentration at half of the fitted maximal effect.

SMILES	BAZ2B inh	G9a inh	HP1b chromo inh	GLS inhibitor	JMJD2A Tudor inh
Cc1ccc(S(=O)(=O)n2nnc3ccccc32)c(C)c1C	?	50µM*	60%	-5%	-33%
CC(=O)c1c(C)[nH]c(C(=O)CSc2nnc(-c3ccc(Cl)cc3)n2CC2CCCO2)c1C (stereo unspecified)	-10%	50µM*	9%	2%	79µM*
COCCNC(=O)[C@H]1C[C@@H]1[C@H](NP(=O)(c1ccccc1)c1ccccc1)c1ccccc1	0%	56µM*	38%	-4%	-11%
CO/N=C/C(=N\Nc1ccc(OC)cc1)C(=O)c1ccc(OC)cc1	?	35µM*	-26%	8%	?
COc1cccc(Cn2c(=O)sc3ccccc3c2=O)c1	135%	114%	134%	1%	90%
Cc1cc(C)cc(OCC(=O)Nc2nc(-c3ccccn3)cs2)c1	-6%	22µM*	-36%	-6%	-23%
CCCCCCN1Cc2ccccc2C1	?	1%[12.7 µM]	33%	19%	-17%
O=C(Oc1cc2oc(=O)c3c(c2cc1Cl)CCCC3)c1ccco1	-2%	2%[12.7 µM]	47%	-1%	1%
Cc1cc(C)nc(S/C=C/C(=O)c2ccccc2F)n1	-17%	14µM*	37%	-4%	?
C(=C\c1nnc(-c2cccs2)o1)/c1ccccc1	44%	154%	91%	5%	45%
COC(=O)c1ccc(/C=N/N2CCN(Cc3ccc(Cl)cc3)CC2)cc1	-34%	-8%	36%	3%	-10%
CC(C)(C)c1cn(-c2ccc(Cl)cc2)c(=S)[nH]1	-3%	2µM*	4%	-8%	35µM*
O=C(CN(Cc1ccco1)C(=O)c1nsc(Cl)c1Cl)NC1CCCCC1	-19%	-4%	26%	2%	-9%
COc1ccc(NC(=O)c2c(NCc3cccc(F)c3)sc3c2CCC3)c(OC)c1	-23%	?	29%	1%	-30%
CCOCCOC(=O)COc1ccc(N2C(=O)c3ccccc3C2=O)cc1	17%	28%	.	.	.
CCCCCCSC1=C(C#N)C(=O)NC2(CCCCC2)S1	?	13µM*	?	32%	56µM*
Cc1cccc2nc(CSCc3ccco3)cn12	?	45µM*	4%	-12%	-34%
COc1cc(/C=C2\SC(=S)N(NS(=O)(=O)c3ccccc3)C2=O)ccc1O	?	40µM*	?	6%	?
S=c1[nH]nc(C2CC2c2ccc(Cl)cc2)n1-c1ccc(Cl)cc1 (stereo unspecified)	?	?	-21%	25%	?
Cc1cccn2c(=O)c3cc(C(=O)NC4CCCCC4)c(=N)n(Cc4ccccc4)c3nc12	25µM*	10µM*	34%	-12%	-5%
CC1CCN(C2CC(=O)N(c3ccccc3)C2=O)CC1 (stereo unspecified)	-21%	28µM*	62%	0%	-1%
COCCn1nc2cc(C(=O)NCc3cc(C(F)(F)F)cc(C(F)(F)F)c3)ccc2c1OC	-3%[57.1 µM]	5%[2.33 µM]	43%	3%	-5%
O=C(C1=C(O)C(=O)N(CCN2CCOCC2)C1c1cccs1)c1cc2ccccc2o1 (stereo unspecified)	.	.	22%	-6%	-12%
COc1ccc(-c2cc(=O)c3c(O)cc(OC4OC(COC5OC(C)C(O)C(O)C5O)C(O)C(O)C4O)cc3o2)cc1O (stereo unspecified)	-21%	2%[12.7 µM]	15%	16%	-16%
COc1cc(C(=O)N(Cc2ccc(N(C)C)cc2)CC2CCCO2)cc(OC)c1OC (stereo unspecified)	79µM*	?	5%	13%	-30%
COc1ccc(NC(C)=O)c([N+](=O)[O-])c1[N+](=O)[O-]	.	.	8%	-1%	-17%
O=C1N/C(=C/c2ccco2)C(=O)N1Cc1ccccc1F	?	32µM*	?	67%	?
CC(=O)c1sc(Nc2cccc3ccccc23)nc1C	.	.	4%	11%	-32%
